Our source for the growth inhibition values is PubChem BioAssay (NCI).

Compounds without any hit were thinned out: in the full panel of roughly 79,000, 15% have a hit. Values without a mark were called inactive. The source made the active and inactive calls. Cut-off read from the data, not from the text of the source: active = growth inhibition above about 70%; inactive = the rest.

Assay [1] is described as follows: NCI Yeast Anticancer Drug Screen. Data for the rad50 strain (AID 155).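 Note: 0% = growth of vehicle-only cultures of the same strain.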 The settings on record: S. cerevisiae rad50 strain growth inhibition; at 50.0 µM; hits give high values. A digest of the protocol:
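Growth of the mutant yeast was measured after compound exposure and referenced to vehicle-treated cultures.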

The nature of assay [2]: NCI Yeast Anticancer Drug Screen. Data for the mec2-1 strain (AID 157). As to conditions: S. cerevisiae mec2-1 strain, at 50.0 µM, hits give high values. A digest of the protocol:
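Cells of the genetically defined mec2-1 yeast strain are incubated with test compound. Inhibition of growth is calculated against vehicle-treated controls.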

Assay [3] is described as follows: NCI Yeast Anticancer Drug Screen. Data for the sgs1 mgt1 strain (AID 161).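 Note: 0% = growth of cultures given vehicle only.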 The settings on record: S. cerevisiae sgs1 mgt1 strain, at 50.0 µM, hits give high values. A digest of the protocol: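 Genetically altered yeast, compound exposure, growth inhibition relative to vehicle.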
Assay [4] can be described thus: NCI Yeast Anticancer Drug Screen. Data for the cln2 rad14 strain (AID 165).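 Note: 0% = growth equal to vehicle treated cultures.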 As to conditions: S. cerevisiae cln2 rad14 strain, at 50.0 µM, hits give high values. A digest of the protocol:
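The screen exposed genetically defined yeast (cln2 rad14) to test compounds and scored growth inhibition relative to vehicle-treated controls.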

A short description of assay [5]: NCI Yeast Anticancer Drug Screen. Data for the bub3 strain (AID 167). As to conditions: S. cerevisiae bub3 mutant strain, at 50.0 µM, hits give high values. A digest of the protocol: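 Whole-cell yeast assay. The mutant strain was incubated with compounds, and growth inhibition was determined by comparison with vehicle-treated cells.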
A short description of assay [6]: NCI Yeast Anticancer Drug Screen. Data for the mlh1 rad18 strain (AID 175). As to conditions: S. cerevisiae mlh1 rad18 strain growth inhibition; at 50.0 µM; hits give high values. The method, boiled down: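 Compound-treated yeast growth, normalised to vehicle controls. Strain bears defined DNA repair mutations.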

For `OC1C2CCC1C(N1CCOCC1)CC2` (stereo unspecified), the growth inhibition in assay [1] is 0.25%; in assay [2], 3.85%; in assay [3] it was 8.05%; in assay [4], -7.15%; in assay [5], 18.5%; in assay [6], 5.5%.
For the compound `NCCn1ccc2ccccc21`, the growth inhibition in assay [1] is 8.2%; in assay [2], -21.2%; in assay [3], 5.35%; in assay [4] it was 7.35%; in assay [5], -0.4%; in assay [6], 18.2%.
Consider `CC1CN1C1=C(Br)C(=O)C(N2CC2C)=C(Br)C1=O` (stereo unspecified), for which the growth inhibition in assay [1] was 73.7% (active); in assay [2], 23.1%; in assay [3], 84% (active); in assay [4], -3.05%; in assay [5], 62%; in assay [6], 79.8% (active).
On to `COc1ccc(NC(=O)COc2cccc(Cl)c2)cc1S(=O)(=O)F`, for which the growth inhibition was 3.95% in assay [1]; 32.1% in assay [2]; 14.4% in assay [3]; -2.65% in assay [4]; 30.1% in assay [5]; 1.15% in assay [6].
Regarding `CC1OC(OC2CCC3(C=O)C4CCC5(C)C(C6=CC(=O)OC6)CCC5(O)C4CCC3(O)C2)C(O)C(O)C1O` (stereo unspecified), the growth inhibition in assay [1] is 14.3%; in assay [2], -8.35%; in assay [3], -5.65%; in assay [4], 13.5%; in assay [5] it was -9.15%; in assay [6], -4.3%.
Take `O=[N+]([O-])c1cc(S(=O)(=O)F)cc(Cl)c1S`: the growth inhibition in assay [1] is 98.9% (active); in assay [2] it was 99% (active); in assay [3] it was 98.8% (active); in assay [4], 90.5% (active); in assay [5], 98.8% (active); in assay [6], 98.8% (active).
Turning to `CC1=CC(=Nc2ccc(N(CCCl)CCCl)cc2)C=CC1=O`, the growth inhibition in assay [1] is -6.1%; in assay [2], 33.2%; in assay [3], -28.4%; in assay [4], 14.2%; in assay [5], -7.9%; in assay [6] it was 5.35%.
`COC1=CC=C2[C@@H]3Cc4ccc(OC)c5c4[C@]2(CCN3CCCl)C1O5` (stereo partly specified): the growth inhibition was 27% in assay [1]; -5.35% in assay [2]; 4.75% in assay [3]; 8.2% in assay [4]; 6.85% in assay [5]; 10.6% in assay [6].
`NC(CCC(=O)NC(CSc1ccc([N+](=O)[O-])cc1[N+](=O)[O-])C(=O)NCC(=O)O)C(=O)O` (stereo unspecified): the growth inhibition in assay [1] is 0.05%; in assay [2] it was -4.75%; in assay [3] it was 12.2%; in assay [4], 8.7%; in assay [5], 3.2%; in assay [6] it was -11.1%.
On to `COc1cc(N=Nc2ccc([N+](=O)[O-])cc2)c([OH+]C)cc1[N+]#N.COc1cc(N=Nc2ccc([N+](=O)[O-])cc2)c([OH+]C)cc1[N+]#N.[Cl][Zn][Cl]`, for which the growth inhibition in assay [1] was 7%; in assay [2] it was -1.05%; in assay [3], -2.1%; in assay [4] it was -3.15%; in assay [5], 17.9%; in assay [6] it was 12.6%.
As to `O=C1OC(c2ccccc2)(c2ccccc2)C(=O)OC1(c1ccccc1)c1ccccc1`, the growth inhibition is 16.7% in assay [1]; -14% in assay [2]; 7.7% in assay [3]; 0.4% in assay [4]; 10.4% in assay [5]; 19.2% in assay [6].
In the case of `O=C(Nc1cccc(S(=O)(=O)F)c1)/C(=C/c1ccc([N+](=O)[O-])cc1)c1ccccc1`, the growth inhibition was 88.5% (active) in assay [1]; 86% (active) in assay [2]; 86.7% (active) in assay [3]; 79.2% (active) in assay [4]; 81.2% (active) in assay [5]; 88.2% (active) in assay [6].
Turning to `NC(Cc1ccccc1)c1nn[nH]n1` (stereo unspecified), the growth inhibition in assay [1] was -10.2%; in assay [2] it was -19.1%; in assay [3], -35.6%; in assay [4] it was -40.6%; in assay [5], -17.4%; in assay [6], -19.3%.
For `[Cl][Pt][Cl].c1ccc([PH+](c2ccccc2)c2ccccc2)cc1.c1ccc([PH+](c2ccccc2)c2ccccc2)cc1`, the growth inhibition in assay [1] is -1.7%; in assay [2], 4.75%; in assay [3] it was -4.95%; in assay [4] it was -6.6%; in assay [5], -1.6%; in assay [6], -16.9%.
For `CN(C)C(=O)NC(O)C(Cl)(Cl)Cl` (stereo unspecified), the growth inhibition in assay [1] is -20.4%; in assay [2], -8.35%; in assay [3], -5.45%; in assay [4] it was -21.1%; in assay [5], -4.25%; in assay [6], 19.1%.
Consider `Nc1nc(N)c2[nH]c(N)nc2n1`, for which the growth inhibition is -9.65% in assay [1]; -12.2% in assay [2]; -8.9% in assay [3]; -14.4% in assay [4]; 3.45% in assay [5]; -55.3% in assay [6].
Take `O=c1c2cc(Br)cc(Br)c2nc(CCCl)n1-c1ccc(O)c([N+](=O)[O-])c1`: the growth inhibition is -2% in assay [1]; 15.8% in assay [2]; -9.95% in assay [3]; 16.3% in assay [4]; -7.5% in assay [5]; -0.8% in assay [6].
For the compound `O=c1ccc(=O)[nH][nH]1.[Zn+2]`, the growth inhibition in assay [1] is -18.2%; in assay [2], 5.1%; in assay [3] it was -4.8%; in assay [4], -7.2%; in assay [5], -4%; in assay [6], -22.1%.
Regarding `O=c1[nH]cc([N+](=O)[O-])cc1[N+](=O)[O-]`, the growth inhibition in assay [1] is 1.5%; in assay [2], -16.6%; in assay [3], -2.25%; in assay [4], 22.7%; in assay [5] it was -15.6%; in assay [6], 0.5%.
As to `COc1ccc2c(c1)CC(CN1CCC3(CC1)C(=O)N(C)CN3c1ccccc1)O2` (stereo unspecified), the growth inhibition in assay [1] was -24.6%; in assay [2], 0.95%; in assay [3] it was -19.7%; in assay [4], -27.4%; in assay [5], 0.45%; in assay [6] it was -9.8%.
Regarding `O=[N+]([O-])c1cc([As](=O)(O)O)ccc1S(=O)(=O)O`, the growth inhibition in assay [1] was -0.6%; in assay [2] it was 7.65%; in assay [3] it was 7%; in assay [4] it was -3%; in assay [5] it was 9.2%; in assay [6], 2.2%.
